# Screens as filed in PubChem.
# Hits are enriched below; roughly 4.8% of the tested compounds scored in any of these assays.
# Mdm2-MdmX inh: inhibitors of human Mdm2-MdmX association, primary screen, cell-based, luminescence, split luciferase, SaOS-2, uHTS; SaOS-2 split-luciferase Mdm2/MdmX complementation; actives 3% (n = 330,000); Protein Mdm4 (Homo sapiens) + E3 ubiquitin-protein ligase Mdm2 (Homo sapiens), …; AID 485346, 2010; inhibition, % at 8 µM;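 active = inhibition of at least 50% at 8 µM in the primary screen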
# Target sequence (O15151 whole entry, looked up): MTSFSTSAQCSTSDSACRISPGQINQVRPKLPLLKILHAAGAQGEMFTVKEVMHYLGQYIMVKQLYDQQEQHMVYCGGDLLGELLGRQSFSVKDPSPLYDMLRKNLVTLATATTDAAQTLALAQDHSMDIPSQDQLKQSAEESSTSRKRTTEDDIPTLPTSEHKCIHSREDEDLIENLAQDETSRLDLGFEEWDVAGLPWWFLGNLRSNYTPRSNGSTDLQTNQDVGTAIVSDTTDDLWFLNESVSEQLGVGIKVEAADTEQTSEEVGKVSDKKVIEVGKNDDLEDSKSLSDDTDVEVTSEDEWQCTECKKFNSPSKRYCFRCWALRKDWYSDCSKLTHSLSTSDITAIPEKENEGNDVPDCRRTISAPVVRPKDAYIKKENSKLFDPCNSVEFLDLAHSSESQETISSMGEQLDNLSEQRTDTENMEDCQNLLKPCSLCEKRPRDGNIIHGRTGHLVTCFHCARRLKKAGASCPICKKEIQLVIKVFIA
# Target sequence (Q00987 whole entry, looked up): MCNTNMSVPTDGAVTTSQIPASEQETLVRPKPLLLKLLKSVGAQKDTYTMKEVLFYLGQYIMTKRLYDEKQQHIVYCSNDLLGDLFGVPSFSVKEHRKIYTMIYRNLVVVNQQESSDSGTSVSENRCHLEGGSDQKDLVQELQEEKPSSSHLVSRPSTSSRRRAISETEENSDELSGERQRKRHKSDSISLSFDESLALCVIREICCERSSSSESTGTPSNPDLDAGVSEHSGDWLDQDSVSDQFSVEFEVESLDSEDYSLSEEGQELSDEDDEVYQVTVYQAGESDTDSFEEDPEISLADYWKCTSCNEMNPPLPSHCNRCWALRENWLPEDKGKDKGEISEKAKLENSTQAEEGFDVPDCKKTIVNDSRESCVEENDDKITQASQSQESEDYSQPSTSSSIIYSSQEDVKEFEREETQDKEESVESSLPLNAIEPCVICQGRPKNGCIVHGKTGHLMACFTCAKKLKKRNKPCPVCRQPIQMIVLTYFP
# MPTP block: mitochondrial permeability transition pore inhibitors, primary screen, biochemical, isolated mouse mitochondria, absorbance; Ca2+ swelling absorbance, 30 min; inhibition, % at 10 µM; actives 1.4% (n = 360,000); AID 602449, 2012;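 active = inhibition of 50% or more, scaled per plate between neutral and stimulator controls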;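 also: 0% = DMSO wells given calcium and 100% = 1 mM EGTA wells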
# Beta apoptosis: inhibitors of cytokine-induced beta cell apoptosis, primary screen, luminescence; INS-1E cytokine-induced death, ATP luminescence, 48 h; percent of positive-control rescue, neutral wells zero; protection from apoptosis, % (test concentration not listed); actives 0.8% (n = 300,000);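 active = Every replicate reaches about 75%, or at least half do and their mean reaches it too, limit read from the data; inconclusive = At least half of replicates reach the limit but their mean does not; inactive = Under half of replicates reach the limit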;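 also: 0% = cytokine-treated negative control wells and 100% = positive control rescue; higher means more ATP so stronger rescue from cytokine killing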
# Calb FLC: C. albicans growth inhibition with fluconazole, primary screen, CaCi-2 strain, Alamar Blue fluorescence; C. albicans CaCi-2 (fluconazole-resistant clinical isolate) + fluconazole, 48 h; actives 0.57% (n = 300,000); AID 1979, 2009; growth inhibition, % (test concentration not listed);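 active = growth inhibition above about 58% in most replicates, limit read from the data, passing the limit was not always enough; inconclusive = exactly half the replicates above a set limit; inactive = most replicates below a set limit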;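 also: all wells also contain fluconazole at 8 µg/ml as a sub-toxic cotreatment; 0% = median of DMSO wells and 100% = median of geldanamycin control wells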
# CSC inhib: cancer stem cell viability inhibitors, primary screen, luminescence | actives 1.1% (n = 300,000) | AID 2717, 2010 | inhibition, % at 7.5 µM | cancer stem cell-like cells viability; in the data active = inhibition above about 75%; inconclusive = no clear call, values can overlap the other calls; tested in HMLE shEcad cells
# Rh123 counter: fluorescence retest of MPTP screen hits in isolated mitochondria, single concentration. shares compounds with MPTP block. membrane potential, Rhodamine 123 fluorescence. inhibition, % at 10 µM. actives 78% (n = 5,000). AID 624504, 2012; in the data active = inhibition above about 22%;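 also: 0% = DMSO vehicle and 100% = positive control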
# MPTP abs DR: mitochondrial permeability transition pore inhibitors, dose response, biochemical, absorbance, uHTS hits; shares compounds with MPTP block; isolated mitochondria swelling; IC50, µM; actives 58% (n = 780); in the data active = IC50 below about 20 µM
# MPTP cs DR: fluorescent counter-screen in isolated mitochondria, dose response, counter-screen for MPTP inhibitor project, biochemical, fluorescence, uHTS hits. actives 49% (n = 780). shares compounds with MPTP block. isolated mitochondria counterscreen, fluorescence read-out. IC50, µM; in the data active = IC50 below about 80 µM
# * marks the source's active call; other numbers are inactive results; u = inconclusive; x = no result given; + = active, no number.
SMILES,Mdm2-MdmX inh,MPTP block,Beta apoptosis,Calb FLC,CSC inhib,Rh123 counter,others
c1ccc(CNc2nc(-c3ccccc3)nc3ccccc23)cc1,24,3,x,2,38,x,
Cc1ccsc1C(=O)N1CCC1(C)C(=O)NS(=O)(=O)c1ccc(Br)cc1 (stereo not given),x,0,x,x,x,x,
CC(C)CC1=NN2C(=N)/C(=C\c3coc4ccccc4c3=O)C(=O)N=C2S1,x,86*,x,6,x,82*,
Cc1cc(=O)[nH]c(SCC(=O)Nc2ccc(Br)cc2)c1C#N,-4,96*,6,38,46,90*,
CCC(=O)N1N=C(c2cccs2)CC1c1ccc(C)cc1 (stereo not given),-12,0,3,11,-6,x,
Nc1cc(S(=O)(=O)Nc2ccccc2Cl)ccc1N1CCOCC1,-9,28,3,-1,-13,x,
CC(=O)c1ccc(OCc2ccc(C(=O)c3ccccc3)cc2)cc1,-11,94*,51,0,11,94*,
CCN(CC)c1ccc(C=Nc2ccccc2)c(O)c1,4,4,-8,6,x,x,
COc1ccc(OC)c(S(=O)(=O)Nc2cccc3c(O)cccc23)c1,31,5,-2,3,17,x,
O=C(Nc1ccc(F)c(Cl)c1)C1CC2CCC1C2 (stereo not given),-17,57*,x,-1,x,79*,
Cc1cc(=O)c2ccc(C(F)(F)F)cc2[nH]1,18,1,-5,5,-3,x,
COc1ccccc1C(=O)Nc1cc(Cl)ccc1O,17,67*,-1,1,-11,36*,
N#C/C(=C(/O)COc1ccccc1)c1nc2ccccc2s1,7,84*,16,7,12,81*,
CCCS(=O)(=O)NC(=O)C1(C)CCN(C(=O)Cc2ccc(F)cc2)C1 (stereo not given),x,0,x,x,x,x,
O=c1cc(C(F)(F)F)[nH]c2ccc(C(F)(F)F)cc12,15,61*,28,-5,32,82*,
CC(C)c1ccc(NC(=O)C2Cc3c(-c4ccco4)ccnc3O2)cc1 (stereo not given),x,-1,x,x,x,x,
O=C(Cn1nc2ccccc2n1)N/N=C/c1cc([N+](=O)[O-])ccc1O,3,-4,40,u,7,x,
O=C(NCC1CCCCC1)c1ccc2nc([C@@H]3O[C@H](CO)[C@H](O)[C@H](O)[C@H]3O)[nH]c2c1,x,1,x,x,x,x,
CCCCN(CCCC)CC(O)CN(c1cc([N+](=O)[O-])ccc1OC)S(=O)(=O)c1ccccc1 (stereo not given),16,76*,3,4,-5,-8,MPTP abs DR=>100;MPTP cs DR=57*
O=S1(=O)c2ccccc2N=NN1Cc1ccc(Cl)c(Cl)c1,-7,x,-10,-6,-6,x,
COc1ccccc1CNC1CCCc2ccccc21 (stereo not given),0,1,-12,3,-11,x,
COc1ccc(-c2nnc(-c3cc4ccccc4oc3=O)o2)cc1,-14,0,-3,8,-2,x,
CCN(C(=O)c1cnc(NC(C)C)cc1C(F)(F)F)c1ccc(Cl)cc1Cl,8,6,-7,15,-5,x,
CC(C)(C)c1cc(C(=O)NNc2cc(C(F)(F)F)ccc2Cl)n(Cc2ccccc2)n1,29,75*,36,-8,103*,78*,
CCOC(=O)C1=CCN(S(=O)(=O)c2ccc(C)cc2)C1c1cccc(Br)c1 (stereo not given),x,1,x,x,x,x,
SMILES,Mdm2-MdmX inh,MPTP block,Beta apoptosis,Calb FLC,CSC inhib,Rh123 counter,others
CCC1CCCCN1S(=O)(=O)c1ccc(NC(=O)c2ccncc2)cc1 (stereo not given),14,75*,x,0,0,89*,
S=C(NCCSCc1ccc(Cl)cc1)Nc1ccccc1,29,68*,-3,-25,23,97*,
CCOc1cccc(-c2nnc3sc(C4CCCCC4)nn23)c1,46,10,7,-5,5,x,
Cc1ccc2nc(Cl)c(/C=N/NC(=O)c3ccccc3O)cc2c1,9,65*,-2,3,6,76*,
Cc1oc(-c2ccc(Cl)cc2)nc1CS(=O)CC(=O)NCCCN1CCN(Cc2ccccc2)CC1 (stereo not given),28,63*,51,22,-15,53*,
Cc1cc(Nc2ccc(F)c(F)c2)nc(-c2ccccc2O)n1,45,90*,9,-6,5,60*,
CC(C)(C)OC(=O)N1CCCC(C(=O)Nc2ccc(C(=O)NC3CC3)cc2)C1 (stereo not given),x,168*,x,x,x,3,MPTP abs DR=>100;MPTP cs DR=>80
CCC(C(=O)NC1CCCC1)n1c(-c2ccnc3ccccc23)nc2ccccc21 (stereo not given),x,4,x,x,x,x,
Cc1cccc(C(=O)Oc2ccccc2/C=N/Nc2ccc([N+](=O)[O-])cc2)c1,x,67*,15,x,33,78*,
O=[N+]([O-])c1ccc(NN=Cc2cccc([N+](=O)[O-])c2)cc1,x,92*,x,x,x,65*,
COc1ccc(NC(=S)NC(NC(=O)/C=C/c2ccccc2)C(Cl)(Cl)Cl)cc1 (stereo not given),39,96*,x,-6,14,65*,
CNCc1ccccc1Sc1cccc(O)c1,-6,7,-3,-5,x,x,
O=C(Cc1ccc([N+](=O)[O-])cc1)Nc1cccc(C(F)(F)F)c1,-10,81*,9,-3,-2,82*,
c1coc(CN(Cc2ccco2)c2ncnc3c2oc2ccccc23)c1,39,83*,x,2,34,67*,
CN(C)CCCN(C(=O)c1ccc(Br)s1)c1nc2cc3c(cc2s1)OCCO3,42,76*,x,-7,-6,-26,
Cc1ccc(C(=O)Nc2cccc(C(F)(F)F)c2)cc1NC(=O)c1c[nH]c2cc(C(F)(F)F)ccc2c1=O,27,10,-10,x,-4,x,
O=C(/C=C/c1cccs1)Nc1ccc([N+](=O)[O-])cc1,-78,81*,9,-3,18,74*,
COc1ccc(NC(=O)c2cccc(S(=O)(=O)Nc3ccc(Br)cc3)c2)cn1,6,97*,-4,3,20,80*,
O=C(NC(=O)c1cccc(F)c1)OC[C@@H]1CCCN2CCCC[C@H]12,-23,-2,0,2,-11,x,
COc1cc(NS(=O)(=O)c2ccc(C)cc2C)cc(OC)c1OC,36,84*,x,-1,10,72*,
Cc1ccc(NC(=S)NCCSc2ccc(Cl)cc2)c(C)c1,22,81*,5,-2,32,87*,
Cc1ccc2c(c1)nnn2C1CCN(S(=O)(=O)c2ccc(C(=O)N3C(C)CCCC3C)cc2)CC1 (stereo not given),26,98*,106*,12,41,87*,
